This passage reports growth results from PubChem BioAssay (NCI).

About 83,000 compounds went through this panel and 20% of them were active in at least one assay; those are over-represented in the sample as a whole.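 Testing used 96-well plates and a 48-hour single-concentration exposure. Example: -40 means 40% of the starting cells died.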 Values without a mark were called inactive. The source made the active and inactive calls. Rule for the calls: active = growth percent below 10; inactive = the rest.

Among the test systems are SK-MEL-2 melanoma; EKVX NSCLC; SN12C renal; UO-31 renal; TK-10 renal; ACHN renal; CAKI-1 renal; A498 renal; CCRF-CEM leukemia; MOLT-4 leukemia.
Assay in all cases: NCI-60 one-dose screen, 48 h (100 = growth as untreated, 0 = no growth, -100 = all killed)
Holding throughout (settings): 10 µM unless noted

On to `O=S(=O)(O)c1cnccn1`, for which the growth was 102% in the assay with SK-MEL-2 melanoma; 97.4% in the assay on EKVX NSCLC; 103% in the assay with SN12C renal; 93.4% in the assay with UO-31 renal; 94% in the assay with TK-10 renal; 104% in the assay with ACHN renal. In addition, the growth with CAKI-1 renal was 92.3%; with A498 renal, 118%; with CCRF-CEM leukemia it was 112%; in the assay with MOLT-4 leukemia, 101%.

Regarding `CCOC(=O)/C(=C\c1ccc2ccccc2c1)P(=O)(OCC)OCC`, the growth in the assay on SK-MEL-2 melanoma was 54.7%; in the assay on EKVX NSCLC, 71%; in the assay on SN12C renal it was 17%; in the assay with UO-31 renal, 12.4%; with TK-10 renal it was 61.4%; in the assay on ACHN renal, 14%. Besides, the growth is 45.5% with CAKI-1 renal, 55.3% in the assay with A498 renal, -36.6% (active) with CCRF-CEM leukemia and -25.1% (active) with MOLT-4 leukemia.

Consider `Cc1cc(C)c([I+]c2c(C)cc(C)cc2C)c(C)c1`, for which the growth with SK-MEL-2 melanoma was -44.1% (active); in the assay on EKVX NSCLC, 4.01% (active); with SN12C renal, -66.2% (active); in the assay on UO-31 renal, -20.4% (active); with TK-10 renal it was 12.7%; with ACHN renal, -16.1% (active). Besides, the growth is 29.2% in the assay with CAKI-1 renal, 45% in the assay on A498 renal, -29.5% (active) in the assay with CCRF-CEM leukemia and -41.1% (active) in the assay with MOLT-4 leukemia.

Consider `Cc1cc(C(=C2C=CC(=Nc3ccccc3)C=C2)c2ccc(Nc3ccccc3)cc2)ccc1N`, for which the growth in the assay with SK-MEL-2 melanoma is -87.4% (active); with EKVX NSCLC it was -42.7% (active); in the assay with SN12C renal it was -63.5% (active); in the assay with UO-31 renal it was -67.4% (active); in the assay with TK-10 renal, -64.7% (active); in the assay with ACHN renal it was -89.8% (active). The growth is -56.6% (active) in the assay with CAKI-1 renal, -78.8% (active) in the assay on A498 renal, 3.34% (active) in the assay on CCRF-CEM leukemia and 22.2% with MOLT-4 leukemia.

Consider `OC(c1cc(C23CC4CC(CC(C4)C2)C3)nc2c(Cl)cc(Cl)cc12)C1CCCCN1` (stereo not given), for which the growth was -73.5% (active) with SK-MEL-2 melanoma; -33.6% (active) with EKVX NSCLC; -61.4% (active) in the assay on SN12C renal; -83.3% (active) in the assay with UO-31 renal; -88.1% (active) with TK-10 renal; -70.1% (active) with ACHN renal. Besides, the growth with CAKI-1 renal is -54.5% (active); with A498 renal it was -1.09% (active); in the assay with CCRF-CEM leukemia, -45.3% (active); in the assay with MOLT-4 leukemia, -53.2% (active).

For `NNc1ccc(Cl)cc1Cl`, the growth was 92.4% in the assay with SK-MEL-2 melanoma; 81.1% with EKVX NSCLC; 78.3% in the assay on SN12C renal; 29.2% in the assay on UO-31 renal; 94.3% in the assay with TK-10 renal; 54.7% in the assay on ACHN renal. For the same molecule, the growth in the assay on CAKI-1 renal was 58.8%; in the assay on A498 renal it was 97.2%; with CCRF-CEM leukemia, 27.7%; with MOLT-4 leukemia, 52.7%.

For the molecule `NC(=S)N/N=C\c1nccc2c(N)cccc12`, the growth in the assay with SK-MEL-2 melanoma was 39.3%; in the assay with EKVX NSCLC it was 34.5%; in the assay with SN12C renal, 8.66% (active); in the assay with UO-31 renal it was -8.44% (active); with TK-10 renal, 48%; in the assay on ACHN renal, -7.84% (active). Further, the growth in the assay with CAKI-1 renal was -23.9% (active); in the assay on A498 renal, 12.2%; in the assay with CCRF-CEM leukemia, 8.4% (active); with MOLT-4 leukemia, 3.28% (active).

As for `CN=C(N)N/N=C(\C)c1ccc2c(c1)Cc1ccccc1-2`, the growth was -51.8% (active) in the assay with SK-MEL-2 melanoma; 1.95% (active) in the assay with EKVX NSCLC; -40.5% (active) in the assay with SN12C renal; -87.9% (active) in the assay with UO-31 renal; -75% (active) in the assay with TK-10 renal; -92.1% (active) with ACHN renal. The growth is -53.9% (active) with CAKI-1 renal, -8.05% (active) in the assay on A498 renal, -35.2% (active) with CCRF-CEM leukemia and -63% (active) in the assay with MOLT-4 leukemia.

Regarding `CCOc1ccc(Nc2nc3c(s2)C(=O)c2ccccc2C3=O)cc1`, the growth is 101% with SK-MEL-2 melanoma; 96.4% in the assay on EKVX NSCLC; 51.3% in the assay on SN12C renal; 72.9% in the assay on UO-31 renal; 127% in the assay on TK-10 renal; 75.1% in the assay with ACHN renal. Also, the growth was 74.2% in the assay with CAKI-1 renal, 76.7% with A498 renal, 51.4% with CCRF-CEM leukemia and 48.5% in the assay with MOLT-4 leukemia.

Consider `Clc1ccc(-n2ncc3c(NCCCN4CCOCC4)ncnc32)cc1`, for which the growth in the assay with SK-MEL-2 melanoma is 108%; in the assay on EKVX NSCLC it was 92.9%; in the assay on SN12C renal, 99.1%; in the assay on UO-31 renal it was 79.6%; in the assay with TK-10 renal, 107%; in the assay with ACHN renal, 96.4%. Moreover, the growth was 107% in the assay on CAKI-1 renal, 104% in the assay on A498 renal, 94.4% with CCRF-CEM leukemia and 97.7% in the assay with MOLT-4 leukemia.

Consider `CN1CSC(=S)N(Cc2ccccc2)C1`, for which the growth in the assay on SK-MEL-2 melanoma is 73.3%; in the assay on EKVX NSCLC it was 118%; in the assay on SN12C renal, 99.9%; in the assay with UO-31 renal, 69.5%; in the assay with TK-10 renal, 28.6%; in the assay on ACHN renal it was 102%. Moreover, the growth is 80% with CAKI-1 renal, 145% in the assay on A498 renal, 59.3% in the assay on CCRF-CEM leukemia and 64.5% in the assay with MOLT-4 leukemia.

In the case of `Cc1ccccc1NC(=O)Cc1csc2[n+]1C(=O)/C(=C/c1ccc([N+](=O)[O-])cc1)S2`, the growth is 108% in the assay with SK-MEL-2 melanoma; 92.8% in the assay with EKVX NSCLC; 99.6% in the assay on SN12C renal; 71.8% in the assay on UO-31 renal; 117% in the assay on TK-10 renal; 90.4% in the assay with ACHN renal. Moreover, the growth was 93.4% in the assay on CAKI-1 renal, 75% with A498 renal, 99.1% in the assay with CCRF-CEM leukemia and 88.2% in the assay on MOLT-4 leukemia.

`O=C(c1ccccc1)c1cc2ccccc2oc1=O`: the growth in the assay with SK-MEL-2 melanoma was 126%; in the assay with EKVX NSCLC it was 95.5%; in the assay with SN12C renal, 89.4%; in the assay on UO-31 renal, 59.3%; in the assay with TK-10 renal it was 130%; in the assay with ACHN renal, 101%. Besides, the growth in the assay on CAKI-1 renal was 98.7%; in the assay on A498 renal, 117%; in the assay with CCRF-CEM leukemia it was 101%; in the assay on MOLT-4 leukemia, 105%.

For `C[n+]1ccccc1C[n+]1ccccc1`, the growth in the assay with SK-MEL-2 melanoma is 94.4%; in the assay on EKVX NSCLC it was 113%; in the assay on SN12C renal it was 105%; in the assay with UO-31 renal, 90.5%; with TK-10 renal it was 98.9%; in the assay with ACHN renal, 112%. The growth was 114% in the assay on CAKI-1 renal, 109% in the assay on A498 renal, 92.7% with CCRF-CEM leukemia and 83.6% with MOLT-4 leukemia.

On to `O=C(/C=C/c1ccccc1)c1ccccc1O`, for which the growth was 98.6% with SK-MEL-2 melanoma; 89.2% with EKVX NSCLC; 92.1% with SN12C renal; 64.6% in the assay on UO-31 renal; 94.3% in the assay with TK-10 renal; 87% in the assay with ACHN renal. In addition, the growth with CAKI-1 renal was 75.2%; in the assay on A498 renal it was 98.3%; in the assay with CCRF-CEM leukemia, 55.1%; in the assay on MOLT-4 leukemia it was 70.2%.
